Screens (PubChem BioAssay)
Tau ThT inhib: inhibitors of human tau fibril formation, thioflavin T binding; P10636; recombinant tau K18 P301L, heparin-induced fibrillization, ThT fluorescence; Potency, µM (series often up to 57.4 µM), hits mostly inhibitors; hit rate 2.1% among 270,000; AID 1460; note: nearly all actives have a fitted effect of over 55% in size
Target sequence (P10636 561-689 P618L limits assumed): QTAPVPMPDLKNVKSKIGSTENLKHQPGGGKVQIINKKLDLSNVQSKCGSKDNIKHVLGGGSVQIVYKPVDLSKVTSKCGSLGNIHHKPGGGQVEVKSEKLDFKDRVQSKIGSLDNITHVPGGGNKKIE
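Tau K18 P301L fragment (15 uM unlabeled plus 0.24 uM Alexa 594-labeled) in 100 mM sodium acetate pH 7 with compound, fibrillization induced by 20 uM heparin for 6 hr at 37 C. Thioflavin T (30 uM) added, fluorescence read after 1 hr (ex 450, em 510 nm).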
Sfp inh: inhibitors of Bacillus subtilis Sfp phosphopantetheinyl transferase; Biochemical Sfp PPTase activity, qHTS; AID 1490; Potency, µM, usual class: inhibitors; hit rate 3.5% among 310,000; Q9F4F7;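 note: the enzyme is Sfp with the accession as filed and its product quenches rhodamine fluorescence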
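Fluorescence-quenching assay with 15 nM Sfp, 5 uM rhodamine-CoA and 12.5 uM BHQ-2-labelled ybbR peptide in pH 7.6 Hepes/MgCl2 buffer. Enzyme was pre-incubated with compound for 15 min at room temperature. Rate was taken from the 30-min fluorescence change (525/598 nm).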
Tau fluor cs: counter-screen for tau fibril formation inhibitors | tau K18 P301L Alexa594 fluorescence, heparin fibrillization | Potency, µM (series often up to 57.7 µM) | hit rate 0.93% among 280,000 | AID 1463; note: nearly all actives have a fitted effect of over 55% in size
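Human tau K18 P301L (15 uM unlabeled, 0.24 uM Alexa 594-labeled) in 100 mM sodium acetate pH 7 with 20 uM heparin, 6 hr at 37 C. ThT 30 uM added, 1 hr ambient; Alexa 594 FP and total fluorescence read at 555/632 nm.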
PLK1 PBD block: PLK1 (human) polo-box domain binding inhibition; P53350; Plk1 PBD binding of FITC phosphopeptide, fluorescence polarization; Potency, µM, hits mostly inhibitors; hit rate 2.8% among 360,000; note: series mostly up to about 57 µM; nearly all actives have a fitted effect of over 65% in size
VDR inhibitor: vitamin D3 receptor (human) inhibition | VDR-SRC2-3 peptide fluorescence polarization, 2 h | Potency, µM, hits mostly inhibitors | hit rate 0.93% among 400,000 | AID 504847
Target sequence (P11473 whole entry, looked up): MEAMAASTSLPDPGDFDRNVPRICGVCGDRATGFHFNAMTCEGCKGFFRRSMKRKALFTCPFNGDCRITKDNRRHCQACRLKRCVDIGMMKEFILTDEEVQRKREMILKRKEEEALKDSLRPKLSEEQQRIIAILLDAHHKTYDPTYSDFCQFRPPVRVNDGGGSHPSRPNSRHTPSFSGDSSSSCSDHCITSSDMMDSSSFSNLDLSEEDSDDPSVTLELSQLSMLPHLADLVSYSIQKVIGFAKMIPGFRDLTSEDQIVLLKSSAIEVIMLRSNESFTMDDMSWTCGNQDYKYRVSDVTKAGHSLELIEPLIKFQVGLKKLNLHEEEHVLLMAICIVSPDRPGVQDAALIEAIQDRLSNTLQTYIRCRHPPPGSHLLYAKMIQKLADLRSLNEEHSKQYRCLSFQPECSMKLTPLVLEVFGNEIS
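Two reagent solutions held at 4 deg C in the dark were dispensed, compounds pinned at 23 nl, and the mixture incubated 2 h at room temperature. Read-out: fluorescence polarization of VDR–SRC2-3 peptide binding.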
Tau fibril FP: tau fibrillization inhibition (FP) | K18 P301L tau heparin fibrillization, Alexa594 FP, 6 h | P10636 | Potency, µM (highest dose often 57.7 µM), most hits filed as inhibitors | hit rate 0.39% among 280,000; note: nearly all actives have a fitted effect of over 55% in size
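Recombinant K18 P301L […], labeled with Alexa 594 at 0.24 uM over 15 uM unlabeled; heparin inducer 20 uM final; 37 C, 6 hr; FP endpoint.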
A number is an active result; i = inactive; ? = inconclusive; nt = no result given; [ ] = remark or other dose. Only some compounds are listed: those with a hit (about 6% of all), similar ones and a draw of the others. Calls come from the whole dose curve; as a rule, active = well fitted curve in the direction sought with a large enough effect; inconclusive = small, poorly fitted or top-dose-only effect, or another doubt; inactive = no such curve, though single readings can be large; an effect the other way counts as inactive or inconclusive.

SMILES	Tau ThT inhib	Sfp inh	Tau fluor cs	PLK1 PBD block	VDR inhibitor	Tau fibril FP
C=CCCC(=O)N1C[C@H]2CON(C)[C@H]2C[C@H]1c1ccc(Br)cc1	nt	nt	nt	i	nt	nt
COc1cc(Cl)c(NS(=O)(=O)c2c(C(=O)N3CCCC3)c(C)n(C)c2C)c(OC)c1	nt	i	nt	27µM	i	nt
CC(=O)C1=C(C)NC(SCc2ccc(C#N)cc2)=C(C#N)C1c1ccco1 (stereo not drawn)	i	?	i	i	i	i
CC(C)c1ccc(/C=C/C(=O)NCc2ccc(S(N)(=O)=O)cc2)cc1	i	i	i	i	i	i
CC1CCCCC1NC(=O)COC(=O)c1ccc2c(c1)NC(=O)CS2 (stereo not drawn)	nt	nt	nt	i	i	nt
CCOc1ccc(NC(=O)CN2C(=O)COc3ccc(S(=O)(=O)N4CCCC4)cc32)cc1	nt	i	nt	i	i	nt
Cc1cc(NC(=O)CCCN2C(=O)c3cccnc3C2=O)no1	i	i	i	3µM	i	i
Cc1ccc(OCC(=O)Nc2ccc(N3CCCC3)cc2)cc1C	?	32µM	i	i	i	i
CCN(CC)S(=O)(=O)c1nnc(NC(=O)COc2ccccc2F)s1	?	nt	?	nt	i	i
COC(=O)[C@]12CCCCC=C1N(Cc1ccc3c(c1)OCO3)C(=O)[C@H](CC(=O)NCc1cccc3ccccc13)C2	nt	nt	nt	i	nt	nt
COCCNC(=S)Nc1ccc(N2CCOCC2)c(S(=O)(=O)Nc2ccccc2OC)c1	nt	nt	nt	21µM	?	nt
N#CC1=C(SCC(=O)c2ccc(Br)cc2)NC2=C(C(=O)CCC2)C1c1ccco1 (stereo not drawn)	14.1µM	i	?	i	i	i
Cc1ccc(N2CC(NC(=O)CCc3ccccc3)CC2=O)cc1C (stereo not drawn)	i	nt	i	nt	i	i
NNc1nc2ccc(F)cc2s1	25µM	i	18µM[quencher]	i	?	?
O=C(CSC1=Nc2ccccc2C2=NC(Cc3ccccc3)C(=O)N12)Nc1ccccc1C(F)(F)F (stereo not drawn)	i	nt	i	nt	i	i
CCC1Sc2ccc(S(=O)(=O)CCC(=O)Nc3ccc(NC(C)=O)cc3)cc2NC1=O (stereo not drawn)	nt	i	nt	i	i	nt
O=C(CCN1CCCCC1)Nc1cccc(Cl)c1	i	i	i	27µM	i	i
COc1ccc(CCNC(=O)c2nc(-c3ccc(Cl)cc3)n3c2CCCCC3)c(OC)c1	i	nt	i	nt	i	i
CN(C)CCC(=O)c1cccc(Br)c1	i	?	i	9.47µM	?	i
COC(=O)c1ccccc1NC=C1C(=O)OC2(CCCCC2)OC1=O	i	i	i	4.2µM	i	i
CCCCN(CC)C(=O)CSc1nc2ccccc2c(=O)n1Cc1ccco1	i	nt	i	nt	i	i
CCCOc1ccc(NC(=O)CC2C(=O)N(c3cccc(OC)c3)C(=O)N2CCc2ccncc2)cc1 (stereo not drawn)	i	nt	i	nt	i	i
COc1cc(/C=C2/C(=O)NN(c3ccc(C)c(Cl)c3)C2=O)cc([N+](=O)[O-])c1O	nt	i	nt	?	?	nt
CCOC(=O)c1ccc(Nc2cc(C)nc(-c3ccccc3O)n2)cc1	?	i	?	i	i	10µM
COc1ccc(NC(=O)c2sc3nc4c(cc3c2N)CN(C(C)C)CC4)c(OC)c1	12.6µM	nt	14.1µM[quencher]	nt	i	?
SMILES	Tau ThT inhib	Sfp inh	Tau fluor cs	PLK1 PBD block	VDR inhibitor	Tau fibril FP
O=c1c2ccccc2sn1-c1cc(S(=O)(=O)N2CCOCC2)ccc1N1CCCC1	25.1µM	0.199µM	i	2.99µM	?	31.6µM
O=C(NCCO)Nc1ccc2nc(-c3ccco3)c(-c3ccco3)nc2c1	i	18µM	i	nt	nt	i
CNc1nc(CC(C)=O)ns1	i	i	i	i	i	i
CCCCCCCCCCCCC(O)C(=O)O (stereo not drawn)	i	i	i	nt	i	i
Cc1ccc(S(=O)(=O)c2[nH]c(-c3ccccc3)nc2SCC(N)=O)cc1	i	nt	i	nt	i	i
CC(C)(C)C(=O)Nc1cccc(-c2nc3ccccc3[nH]2)c1	i	?	i	i	i	i
Cc1ccccc1C(=O)Nc1ccc(N2CCCC2)cc1	?	i	?	i	i	i
COc1ccc(NS(=O)(=O)c2ccc3[nH]c4c(c3c2)CCCC4)c(OC)c1	i	nt	16µM[quencher]	nt	i	i
CCCS(=O)(=O)c1c(S(=O)(=O)CCC)c2cc(CC)ccn2c1C(=O)c1ccc(Cl)cc1	i	nt	i	nt	i	i
COC(=O)c1sc2cccc(F)c2c1S(=O)(=O)NCc1ccc(F)cc1	i	nt	i	nt	i	?
Cn1cccc1/C=C1\SC(=S)N(NC(=O)c2cccc(Cl)c2)C1=O	3.98µM	i	?	i	i	i
Cc1ccc(NC(=S)Nc2cc(C(=O)O)ccc2N2CC3CC(C2)c2cccc(=O)n2C3)cc1C (stereo not drawn)	i	56µM	i	i	i	i
COc1ccc(CC(=S)N2CCOCC2)cc1OC	i	i	i	i	i	i
CCOC(=O)NC1(NCc2ccccc2)Oc2ccccc2O1	?	50µM	i	i	i	i
CCOc1ccc(NC(=O)c2oc(=O)c3ccccc3c2-c2ccc(C)cc2)cc1	i	nt	i	nt	i	i
O=C(c1cccc(Cl)c1)N1CCn2c1nc1ccccc12	i	i	i	i	i	i
CC(=O)Nc1ccc(NC(=O)C(C)OC(=O)CCCc2c[nH]c3ccccc23)cc1 (stereo not drawn)	nt	nt	nt	i	i	nt
COC(=O)c1c(NC(=O)C2CCCCC2C(=O)O)sc2c1CCCCC2 (stereo not drawn)	i	i	i	23.8µM	i	i
C=C(C)C(=O)Nc1cccc(C2=NOC3(C2)C[C@H](C(N)=O)N(C(=O)COc2ccc(Cl)cc2)C3)c1 (stereo partly drawn)	i	i	i	24µM	i	i
CCOC(=O)c1ccc(C(=S)N2CCCC2)cc1	nt	40µM	nt	7.5µM	i	nt
COC(=O)C(CC(=O)c1ccc(C)cc1)n1nc(C)cc1C (stereo not drawn)	nt	i	nt	i	i	nt
Cc1cc(C)cc(NC(=O)Cn2ncn3c(cc4ccccc43)c2=O)c1	i	i	i	i	i	i
O=C1CC(=O)N(CCc2ccccc2)C(=O)N1CCc1ccccc1	28µM	?	i	i	i	?
CC[C@H](C)/C=C(C)/C=C/C(=O)Cc1cc(O)c(C)c(O)c1C=O	?	89µM	?	i	i	i
O=C(N/N=C/c1sc2ccccc2c1O)c1cccc2ccccc12	10µM	i	?	i	?	i
CCN=C1S/C(=C/c2ccc(-c3ccc(F)cc3)o2)C(=O)N1CC	nt	56.2µM	nt	i	i	nt
CC1=C(C#N)C(=O)N(C2CCS(=O)(=O)C2)C(=O)/C1=C\c1ccco1 (stereo not drawn)	nt	44.7µM	?	nt	nt	?
CC(C)[n+]1ccn(C2=C([O-])c3ccccc3C(=O)/C2=N\S(=O)(=O)c2ccccc2)c1	?	i	i	i	i	i
CCOc1ccccc1NC(=O)CSc1nc2c(oc3ccccc32)c(=O)n1-c1ccc(C)c(C)c1	i	nt	i	nt	i	i
